Screening results: PubChem BioAssay, several laboratories
MIN6 prolif = induces beta-cell replication in MIN6 cells | MIN6 cells proliferation, ATPlite luminescence, 48 h; cells starved in 0.2% serum; 100% = growth in 10% serum | AID 2380 | 330,000 tested, 0.29% active | proliferation, % at 10 µM;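 active = compounds whose signal lies at least 3.5 SD above the mean of all wells on their plate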
MOR-DOR ag-1 = OPRM1-OPRD1 heterodimerization agonism; P35372+P41143; cells, luminescence; activation, % at 9.3 µM; AID 504326; 340,000 tested, 0.3% active; in the data active = activation above about 18%
HTR5A inv ctr = HTR5A inverse agonism, opioid heterodimer counter-screen; P47898; HTR5A cell line, luminescence; inhibition, % at 9.3 µM; 340,000 tested, 0.083% active; in the data active = inhibition mostly above about 23%, no sharp cut-off; inactive = mostly below about 18%
Target sequence (P47898 whole entry, looked up): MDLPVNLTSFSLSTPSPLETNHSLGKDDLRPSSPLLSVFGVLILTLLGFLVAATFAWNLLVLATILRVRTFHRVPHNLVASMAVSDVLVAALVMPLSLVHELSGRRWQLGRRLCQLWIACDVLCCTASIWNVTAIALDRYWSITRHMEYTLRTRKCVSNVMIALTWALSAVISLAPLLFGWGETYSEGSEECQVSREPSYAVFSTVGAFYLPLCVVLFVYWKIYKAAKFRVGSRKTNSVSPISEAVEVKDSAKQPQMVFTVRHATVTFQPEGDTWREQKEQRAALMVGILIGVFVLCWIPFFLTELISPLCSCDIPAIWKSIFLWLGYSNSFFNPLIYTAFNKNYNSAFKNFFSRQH
HTR5A ag = HTR5A agonism, opioid heterodimer counter-screen. 340,000 tested, 0.61% active. HTR5A agonist assay, luminescence, cell-based. AID 504692. activation, % at 9.3 µM. P47898; in the data active = activation mostly above about 9.5%, no sharp cut-off; inactive = mostly below about 7.6%
p-CIP stab down = p/CIP protein destabilization. Q05BA5. F442A p/CIP-EGFP cells, EGFP fluorescence, 16 h. decrease of EGFP signal, % at 10 µM. 290,000 tested, 0.01% active. AID 1984;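 active = EGFP signal decrease of at least 30% at 10 µM or well 3 SD below plate mean, unless failing retest; inactive = the rest, including hits failing retest or dose response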
MOR-DOR inv ag-1 = inverse agonist of human OPRM1-OPRD1 heterodimerization; inhibition, % at 9.3 µM; P35372+P41143; cell-based MOR-DOR heterodimer luminescence, inverse agonism; 340,000 tested, 0.21% active; in the data active = inhibition above about 22%, passing the limit was not always enough
MOR-DOR inv ag-2 = opioid heterodimer inverse agonism, HTR5A counter-screen | U2OS counter-screen cells, complementation luminescence | inhibition, % at 9.3 µM | 190 tested, under 10 active | shares compounds with HTR5A inv ctr
HTR5A inv confrm = HTR5A (human) inverse agonism, confirmation; 190 tested, under 10 active; inhibition, % at 9.3 µM; AID 504916; shares compounds with HTR5A inv ctr; HTR5A-expressing cells, luminescence
MOR-DOR ag-2 = counter-screen for HTR5A agonists: OPRM1-OPRD1 heterodimerization agonism; 800 tested, 13% active; U2OS counter-screen cells, complementation luminescence, 3 h; activation, % at 9.3 µM; AID 504913; shares compounds with HTR5A ag; in the data active = activation above about 18%
HTR5A ag conf = HTR5A (human) agonism, confirmation; 800 tested, 17% active; HTR5A agonist cell assay, luminescence; shares compounds with HTR5A ag; activation, % at 9.3 µM; in the data active = activation above about 17%
Each line names hits and unclear results; the compound was inactive in the other large screens (follow-up assays come after a bar, where shown); ! = not confirmed by another sample. Compounds with a hit are over-represented: about 1.4% of the library has one in this group of screens. Unless noted, no rule for the calls is given here.

CC1CC(C)CN(c2nc(N(C)c3ccccc3)nc(N)c2[N+](=O)[O-])C1 (stereo unspecified)	none
O=C(Nc1ccc(N2CCN(Cc3ccccc3F)CC2)cc1)c1ccc([N+](=O)[O-])o1	HTR5A ag 25 | MOR-DOR ag-2 inactive | HTR5A ag conf inactive
COc1ccc(-c2cc3cc(F)ccc3cn2)cc1	HTR5A ag 24 (no result: p-CIP stab down) | MOR-DOR ag-2 22 | HTR5A ag conf inactive
COc1ccccc1C(CNC(=O)c1cccc(S(=O)(=O)Nc2ccc(F)cc2)c1)N1CCCC1 (stereo unspecified)	HTR5A ag 65 (no result: MIN6 prolif, p-CIP stab down) | MOR-DOR ag-2 inactive | HTR5A ag conf inactive
O=C(CSc1n[nH]c(-c2ccco2)n1)Nc1sc2c(c1C(=O)Nc1ccccc1)CCCC2	HTR5A ag 18 | MOR-DOR ag-2 inactive | HTR5A ag conf inactive
Cc1nn(Cc2ccc(F)cc2)c2sc(C(=O)Nc3nccs3)cc12	HTR5A ag 21 | MOR-DOR ag-2 inactive | HTR5A ag conf inactive
Cn1c(SCc2ccc(F)cc2)nnc1-c1ccccn1	none
O=C(Nc1ccc(C(=O)N2CCCC2)cc1)c1ccccc1[N+](=O)[O-]	HTR5A ag 18 | MOR-DOR ag-2 inactive | HTR5A ag conf inactive
COc1ccc(S(=O)(=O)Nc2cccc3c2O[C@H](CN(C)S(=O)(=O)c2ccc(F)cc2)[C@H](C)CN([C@H](C)CO)C3=O)cc1	HTR5A inv ctr 39 (no result: p-CIP stab down) | MOR-DOR inv ag-2 inactive | HTR5A inv confrm inactive
COCCN(Cc1ccccc1)C(=O)C1CCN(C(=O)Nc2ccccc2)CC1	none (no result: p-CIP stab down)
O=C1N(c2ccccc2C(F)(F)F)O[C@@]1(c1ccccc1)C1CCCC1	HTR5A ag 29 (no result: p-CIP stab down) | MOR-DOR ag-2 inactive | HTR5A ag conf inactive
CCS(=O)(=O)N1Cc2ccccc2CC1C(=O)Nc1cccc(OC)c1 (stereo unspecified)	none
COCCn1c(N)c(C(=O)NCC2CCCO2)c2nc3ccccc3nc21 (stereo unspecified)	none
COC(=O)N1CCc2c(sc(NC(=O)C3COc4ccccc4O3)c2C(N)=O)C1 (stereo unspecified)	HTR5A ag 61 (no result: p-CIP stab down) | MOR-DOR ag-2 inactive | HTR5A ag conf 43
COc1cc(-c2nc3ccc(C)cn3c2Nc2ccc3c(c2)OCCO3)ccc1O	HTR5A ag 43 | MOR-DOR ag-2 inactive | HTR5A ag conf 39
Cc1ccc(NC(=O)CNC(=O)COc2ccccc2)nc1	HTR5A inv ctr 49 (no result: p-CIP stab down) | MOR-DOR inv ag-2 inactive | HTR5A inv confrm inactive
COCCNC(=O)CSc1c2c(nc3ccc(Cl)cc13)CCCC2	HTR5A inv ctr 43 | MOR-DOR inv ag-2 inactive | HTR5A inv confrm inactive
CN(Cc1ccccc1)S(=O)(=O)c1ccc2c(c1)n(C)c(=O)n2C	HTR5A ag 16 | MOR-DOR ag-2 inactive | HTR5A ag conf inactive
COc1cc(C2SCC(=O)N2Cc2ccccc2)cc(OC)c1OC (stereo unspecified)	none
CCN(CC)C(CNC(=O)CSc1nnnn1-c1c(C)cccc1C)c1ccco1 (stereo unspecified)	HTR5A ag 20 (no result: p-CIP stab down) | MOR-DOR ag-2 inactive | HTR5A ag conf 29
COc1cccc(NC(=S)N2CCCN(Cc3ccc(F)cc3)C2)c1	HTR5A ag 33 | MOR-DOR ag-2 inactive | HTR5A ag conf 26
CC(C)(C)C(=O)Nc1ccc(C(=O)COC(=O)c2ccccn2)cc1	none (no result: p-CIP stab down)
COCCNS(=O)(=O)c1cc2[nH]c3c(c2cc1C)C(=O)CC(C)(C)C3	none
NCC1OC(n2cnc3c(N)ncnc32)CC1O (stereo unspecified)	none (no result: MIN6 prolif, p-CIP stab down)
COc1ccc(CNC(=O)Cc2cccs2)cc1	none
Cc1noc(C)c1C(=O)OCC(=O)Nc1ccccc1C(=O)NC(C)c1ccccc1 (stereo unspecified)	HTR5A ag 17 | MOR-DOR ag-2 inactive | HTR5A ag conf inactive
C#CC(=O)CC1(CN(Cc2ccccc2)C(=O)OC(C)(C)C)CCCCC1	HTR5A ag 17 (no result: MIN6 prolif, p-CIP stab down) | MOR-DOR ag-2 34 | HTR5A ag conf inactive
F[B-](F)(F)COc1ccccc1	none (no result: MIN6 prolif, p-CIP stab down)
O=C(Nc1nccs1)c1c(O)c2c([nH]c1=O)CCCC2	none
O=C(CNS(=O)(=O)c1ccccc1)N1CCN(c2ccccc2)CC1	HTR5A ag 16 | MOR-DOR ag-2 inactive | HTR5A ag conf inactive
CN(C)CCCN(C(=O)CCS(=O)(=O)c1ccccc1)c1nc2cc3c(cc2s1)OCO3	HTR5A ag 15 | MOR-DOR ag-2 inactive | HTR5A ag conf inactive
COc1cccc(C(=O)OCC(=O)NCCC2=CCCCC2)c1	none (no result: p-CIP stab down)
CCOC(=O)C1=CC[C@@H](c2cc(OC)c(OC)c(OC)c2)N(S(=O)(=O)c2ccc(C)cc2)[C@H]1C(=O)OCC	none (no result: p-CIP stab down)
Cc1ccc(C)c(C(=O)c2ccccc2NC(=O)c2ccccn2)c1	none
COc1cc(C2C3=C(COC3=O)OC(C)(C)Oc3cc4c(cc32)OCO4)cc(OC)c1OC (stereo unspecified)	none (no result: MIN6 prolif, p-CIP stab down)
COc1ccc(NC(=S)N2CCCN(Cc3cccc(Cl)c3)C2)cc1	HTR5A ag 48 | MOR-DOR ag-2 167 | HTR5A ag conf inactive
O=C(c1cc(F)c(F)cc1Cl)N1CCN(S(=O)(=O)c2cccs2)CC1	none (no result: p-CIP stab down)
Clc1ccc(CN2CCN(c3ncccn3)CC2)c(Cl)c1	none
CNC(=S)N1N=C(c2ccc(C)cc2)CC1c1ccc(Br)cc1 (stereo unspecified)	HTR5A ag 18 | MOR-DOR ag-2 inactive | HTR5A ag conf inactive
CC(C)(C)c1ccc(C(=O)O/N=C(\N)c2ccccn2)cc1	HTR5A ag 57 | MOR-DOR ag-2 inactive | HTR5A ag conf inactive
CCOc1ccc(C2=CS/C(=C(\C#N)c3nnc4n3CCCCC4)N2CC)cc1	HTR5A ag 15 | MOR-DOR ag-2 inactive | HTR5A ag conf inactive
COc1ccc(CN(C)C(=O)CCN=C2NS(=O)(=O)c3ccccc32)c(OC)c1	none (no result: p-CIP stab down)
CCCc1nnc(NC(=O)c2c(O)c3c([nH]c2=O)CCCC3)s1	HTR5A ag 16 | MOR-DOR ag-2 inactive | HTR5A ag conf inactive
CCCCCc1nc(N)c(C#N)c(-c2ccco2)c1CCCC	none
COc1ccc(OC)c(NC(=O)CSc2nc3nc(C)cc(C)n3n2)c1	HTR5A ag 17 (no result: p-CIP stab down) | MOR-DOR ag-2 inactive | HTR5A ag conf inactive
